Growth data for 15 molecules are collected here from PubChem BioAssay (NCI).

Common to all, as to experiment: NCI-60 one-dose screen, 48 h (100 = growth as untreated, 0 = no growth, -100 = all killed)
What all share (conditions): 10 µM

In assay [1] the test system is SK-MEL-2 melanoma.
The subject of assay [2] is EKVX NSCLC.
Assay [3] deals with SN12C renal.
Assay [4] relates to UO-31 renal.
Assay [5] relates to TK-10 renal.
Assay [6] deals with ACHN renal.
Assay [7] relates to CAKI-1 renal.
For assay [8], the system named is CCRF-CEM leukemia.
The test system of assay [9] is MOLT-4 leukemia.

Compounds without any hit were thinned out: in the full panel of roughly 83,000, 20% have a hit.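 Single-dose data. Exposure time 48 hours. Values below 10 considered active.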 Unmarked numbers belong to inactive results. Active and inactive are the calls of the source.

In the case of `COc1ccc(C(=O)c2ccccc2CN2C(=O)c3ccccc3C2=O)cc1`, the growth in assay [1] is 103%; in assay [2], 101%; in [3], 105%; in assay [4] it was 75.1%; in assay [5], 104%; in assay [6], 102%. Further, the growth in assay [7] was 102%; in [8] it was 91.5%; in assay [9], 87%.

Take `Cc1ccc(-n2c(C)nn3c(=O)c4c5c(sc4nc23)CN(C)CC5)cc1`: the growth was 95% in [1]; 95% in assay [2]; 97.6% in assay [3]; 83.2% in [4]; 82.4% in [5]; 101% in assay [6]. For the same molecule, the figures for the growth in [7] and in assay [9] were 88.5% and 97.9%, respectively.

Consider `O=C1c2ccccc2C(=O)c2c1ccc1c(=O)n(-c3ccccc3C(F)(F)F)nnc21`, for which the growth is 56.5% in [1]; 36.3% in assay [2]; 5.97% (active) in [3]; 22.6% in assay [4]; 54.8% in assay [5]; 23.6% in assay [6]. Further, the growth was 24.3% in [7], 15% in assay [8] and 7.06% (active) in assay [9].

Regarding `COc1cccc(CNc2cccc3cn[nH]c23)c1O`, the growth was 103% in [1]; 79.9% in assay [2]; 91% in [3]; 60.1% in assay [4]; 92.4% in assay [5]; 98.7% in assay [6]. In addition, the growth is 85.9% in assay [7], 101% in assay [8] and 98% in [9].

In the case of `O=C1CCn2c1c(O)c1ccccc1c2=O`, the growth was 126% in [1]; 94% in [2]; 108% in [3]; 96.5% in assay [4]; 107% in [5]; 111% in [6]. Also, the growth was 86.3% in [7], 99.6% in [8] and 106% in assay [9].

Consider `COc1cc2c3c(n(C4CCNCC4)c(=O)c2cc1OC)-c1cc2c(cc1C3=O)OCO2`, for which the growth in assay [1] is 76.4%; in assay [2], -68.4% (active); in [3], -69% (active); in [4] it was -70.2% (active); in [5] it was 76%; in [6], -81.7% (active). In addition, the growth in assay [7] is 21.4%; in [9], -27.1% (active).

Consider `CC(=O)Nc1ccc(S(=O)(=O)c2ccnc3cc(Cl)ccc23)cc1`, for which the growth in [1] is 79.2%; in assay [2], 86.7%; in assay [3], 81%; in [4] it was 106%; in assay [5] it was 82.3%; in [6] it was 69.3%. Besides, the growth was 75.3% in assay [7] and 68.8% in assay [9].

Take `CCOC(=O)c1sc2ncnc(Nc3ccc4c(cnn4C(=O)Nc4ccccc4)c3)c2c1C`: the growth in [1] was 85%; in assay [2], 84.3%; in assay [3], 61.3%; in assay [4] it was 87.6%; in assay [5], 78.6%; in assay [6], 87.6%. Further, the growth in assay [7] is 83.9%; in assay [9] it was 91%.

With `Cn1c2ccccc2c2c3[nH][nH]c(=O)c3c3c4ccccc4[nH]c3c21`, the growth in assay [1] is 10.9%; in assay [2] it was 49%; in assay [3], 16.1%; in assay [4], -26.9% (active); in [5], 93%; in assay [6] it was -8.79% (active). The values for the growth in assay [7] and in assay [9] were 60.2% and 5.9% (active), respectively.

For the molecule `COc1ccc(-c2nn(-c3cccc(Cl)c3)cc2-c2cc(-c3cccs3)[nH]c(=S)n2)cc1`, the growth in [1] was 71.3%; in assay [2] it was 44.6%; in assay [3] it was 61.1%; in [4], 24.3%; in [5], 66.7%; in assay [6], 48.4%. Further, the results for the growth in assay [7] and in assay [9] were 12.5% and 21.9%, respectively.

Take `O=C1/C=C/[C@@H](O)[C@@H]2C[C@@H](O)C[C@H]2/C=C/CCC[C@@H](C(F)(F)F)O1`: the growth was 86.3% in assay [1]; 90.4% in [2]; 90.3% in assay [3]; 47.6% in assay [4]; 73.7% in assay [5]; 98.3% in assay [6]. Moreover, the figures for the growth in assay [7], in assay [8] and in assay [9] were 98.4%, 92.2% and 84.7%, respectively.

Take `IC(I)I`: the growth is 108% in assay [1]; 102% in [2]; 95.1% in assay [3]; 97.2% in assay [4]; 107% in assay [5]; 110% in assay [6]. For the same molecule, the growth is 103% in assay [7] and 102% in assay [9].

`CCN1C(=O)CC(SC2CC(=O)N(CC)C2=O)C1=O` (stereo not given): the growth in assay [1] was 93.6%; in assay [2], 95.9%; in [3], 98.6%; in [4], 80.2%; in assay [5], 89.4%; in assay [6], 106%. For the same molecule, the growth is 95.1% in [7] and 72% in assay [9].

Take `COc1cc2c3c(n(C4CCN(C)CC4)c(=O)c2cc1OC)-c1cc2c(cc1C3=O)OCO2`: the growth in [1] was 80.8%; in assay [2], 69.4%; in assay [3], 43.4%; in assay [4], 52.4%; in assay [5], 86.9%; in [6] it was 57.2%. In addition, the figures for the growth in assay [7] and in assay [9] were 75.6% and 29.5%, respectively.

Consider `O=C(CCn1cnc2c(cc(-c3ccccc3)n2-c2ccccc2)c1=O)Nc1ccc(F)cc1`, for which the growth in [1] was 84.5%; in assay [2], 80.8%; in assay [3], 73.6%; in [4], 75%; in assay [5] it was 92.8%; in assay [6], 55.7%. The growth in [7] was 97.1%; in assay [9] it was 85.5%.
